The values below come from PubChem BioAssay (EPA / NIEHS).

Records with an inconclusive call do not appear. Activity calls are given as the source filed them. The calls were made as follows, unless noted: active = hit-call score of the fitted dose curve at least 0.9, where 1 is the maximum; inactive = score below 0.9.

Read-out in one experiment: CD69, CD69 (gene 969)
The experiment is described as follows: BSK_SAg_CD69: BioMAP Diversity Plus: SAg Assay for CD69 Biomarker Activity (AID 2283089).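 As to AC50: cell surface CD69 protein quantified by ELISA with fluorescence detection.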 The note with it: primary human HUVEC with PBMC; actives raise or lower the signal. The essentials: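 Primary human vascular co-culture (umbilical vein endothelium with peripheral blood mononuclear cells) exposed to test chemical for 24 h. CD69 levels quantified by fluorescence ELISA; DMSO served as negative control for bidirectional fitting.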

Read-out in experiment [1]: Monocyte Chemoattractant Protein-1 (MCP1), CCL2 (gene 6347)
The experiment is described as follows: BSK_SAg_MCP1: BioMAP Diversity Plus: SAg Assay for Monocyte Chemoattractant Protein-1 (MCP1) Biomarker Activity (AID 2283090). To be noted: primary human HUVEC with PBMC; actives raise or lower the signal. The essentials:
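MCP-1 levels in the endothelial–PBMC SAg co-culture were quantified by ELISA at 24 h post-dosing; both increases and decreases versus DMSO scored. Cytotoxicity monitored by SRB total protein in parallel cultures.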

Read-out in experiment [2]: E-selectin (Homo sapiens) (UniProt P16581)
The experiment is described as follows: BSK_SAg_Eselectin: BioMAP Diversity Plus: SAg Assay for Eselectin Biomarker Activity (AID 2283091). The note with it: primary human HUVEC with PBMC; actives raise or lower the signal. The essentials:
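Human umbilical vein endothelial cells co-cultured with peripheral blood mononuclear cells, SAg system. E-selectin is measured by ELISA 24 h after dosing and fitted bidirectionally against DMSO. Cytotoxicity is checked by SRB staining of parallel cultures.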

Read-out in experiment [3]: Monokine induced gamma interferon (MIG), CXCL9 (gene 4283)
The experiment is described as follows: BSK_SAg_MIG: BioMAP Diversity Plus: SAg Assay for Monokine induced gamma interferon (MIG) Biomarker Activity (AID 2283092). The note with it: primary human HUVEC with PBMC; actives raise or lower the signal. The essentials: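 Endothelial cells and PBMC were co-cultured, exposed to test chemicals, and sampled 24 h later. MIG was measured by ELISA, and responses were fitted in both directions relative to DMSO.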

Experiment [4] can be described thus: BSK_SAg_PBMCCytotoxicity: PBMC Cytotoxicity Assessment in the BioMAP Diversity Plus: SAg Assay (AID 2283093).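 Also: PBMC viability measured as Alamar Blue reduction fluorescence at 546/580 nm; fitted both ways against DMSO so a hit may be loss or gain of signal.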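 As to AC50: PBMC superantigen activated with SEB plus TSST-1 one hour after compound addition.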 To be noted: primary human HUVEC with PBMC. The essentials: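 Compound added to 75,000 PBMC/well for 1 h; SEB and TSST-1 then added at 20 ng/mL final each; 90 h incubation; Alamar Blue 6 h; read 546/580 nm ex/em. Activity fitted bidirectionally relative to DMSO baseline.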

Read-out in experiment [5]: Interleukin-8 (IL8), CXCL8 (gene 3576)
The experiment is described as follows: BSK_SAg_IL8: BioMAP Diversity Plus: SAg Assay for Interleukin-8 (IL8) Biomarker Activity (AID 2283094). The note with it: primary human HUVEC with PBMC; actives raise or lower the signal. The essentials: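 In this co-culture of human umbilical vein endothelium with peripheral blood mononuclear cells, IL-8 is assayed by ELISA at 24 h. DMSO serves as baseline for bidirectional curve fitting.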

A short description of experiment [6]: BSK_SAg_Proliferation: Cell Proliferation Assessment in the BioMAP Diversity Plus: SAg Assay (AID 2283095).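 Also: relative cell number as total protein by SRB absorbance in sub-confluent culture.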 To be noted: primary human HUVEC with PBMC. The essentials:
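Readout is SRB-stained protein (560 nm) in a primary human HUVEC and PBMC co-culture; sub-confluent cultures are read at 96 h. Activity is fitted bidirectionally using DMSO as baseline.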

A short description of experiment [7]: BSK_SAg_SRB: Viability Assessment in the BioMAP Diversity Plus: SAg Assay (AID 2283096).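 Also: cells read one day after compound addition; hits may be either gain or loss of signal compared with DMSO.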 To be noted: primary human HUVEC with PBMC. The essentials:
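Total protein by sulforhodamine B staining, 24 h after dosing, in HUVEC–PBMC co-culture; DMSO-referenced bidirectional fitting.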

Experiment [8] has as its target human CYP19A1, CYP19A1 (gene 1588) (UniProt P11511). The experiment is described as follows: NVS_ADME_hCYP19A1: NovaScreen (NVS) CYP450-related Enzyme Activity (ADME) Assay for human CYP19A1 (AID 2283098; active = hit-call score of the fitted dose curve at least 0.9, where 1 is the maximum). Here is the method: NVS_ADME_hCYP19A1 is a biochemical, single-readout assay that uses extracted gene-proteins in a cell-free assay. Measurements were taken 0.5 hour after chemical dosing in a 384-well plate.NVS_ADME_hCYP19A1 is one of one assay component(s) measured or calculated from the NVS_ADME_hCYP19A1 assay. It is designed to make measurements of enzyme activity, a form of enzyme reporter, as detected with fluorescence intensity signals by Fluorescence technology.Data from the assay component NVS_ADME_hCYP19A1 was analyzed into 1 assay endpoint. This assay endpoint, NVS_ADME_hCYP19A1, was analyzed in the positive analysis fitting direction relative to Acetonitrile as the negative control and baseline of activity. Using a type of enzyme reporter, loss-of-signal activity can be used to understand changes in the enzymatic activity as they relate to the gene CYP19A1. Furthermore, this assay endpoint can be referred to as a primary readout, because this assay has produced multiple assay endpoints where this one serves a enzymatic activity function. To generalize the intended target to other relatable targets, this assay endpoint is annotated to the cyp intended target family, where the subfamily is steroidogenesis-related.
Binding assays used specific radioligands (tritiated, iodinated) with non-radioactive competitive displacement ligands in agonist or antagonist protocols (as indicated) and various reference compounds and inhibitors to titrate specific binding to receptors and transporters. Most enzyme assays (CYPs, kinases, phosphatases, proteases, HDACs) used recombinant protein and specific substrates (fluorescence mostly, some colorimetric and radioactive) and inhibitors, followed by a biochemical separation of substrate and product. All assays for the biochemical HTS were initially run in duplicate at a single concentration (10 uM for CYP450 assays and 25 uM for all others). […] Each assay was run with positive and negative controls, and concurrent controls on every plate. […]

Chain of E-selectin (Homo sapiens) (P16581 whole entry, looked up): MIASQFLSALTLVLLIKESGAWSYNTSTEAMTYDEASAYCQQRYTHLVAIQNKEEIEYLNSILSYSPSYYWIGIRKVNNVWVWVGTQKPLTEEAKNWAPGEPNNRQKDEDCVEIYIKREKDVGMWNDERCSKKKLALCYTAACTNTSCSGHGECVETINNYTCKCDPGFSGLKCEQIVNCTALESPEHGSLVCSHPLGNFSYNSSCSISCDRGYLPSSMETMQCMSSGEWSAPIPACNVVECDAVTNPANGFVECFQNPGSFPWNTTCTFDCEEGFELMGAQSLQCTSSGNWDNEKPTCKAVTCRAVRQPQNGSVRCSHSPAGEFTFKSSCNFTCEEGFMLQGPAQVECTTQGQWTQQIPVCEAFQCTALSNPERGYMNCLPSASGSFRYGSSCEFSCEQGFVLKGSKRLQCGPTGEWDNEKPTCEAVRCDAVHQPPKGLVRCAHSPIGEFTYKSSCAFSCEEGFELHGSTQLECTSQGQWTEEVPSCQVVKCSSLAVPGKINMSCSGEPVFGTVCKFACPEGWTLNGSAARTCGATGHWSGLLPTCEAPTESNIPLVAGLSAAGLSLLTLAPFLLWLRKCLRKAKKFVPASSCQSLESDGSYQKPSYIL
Chain of human CYP19A1, CYP19A1 (gene 1588) (P11511 whole entry, looked up): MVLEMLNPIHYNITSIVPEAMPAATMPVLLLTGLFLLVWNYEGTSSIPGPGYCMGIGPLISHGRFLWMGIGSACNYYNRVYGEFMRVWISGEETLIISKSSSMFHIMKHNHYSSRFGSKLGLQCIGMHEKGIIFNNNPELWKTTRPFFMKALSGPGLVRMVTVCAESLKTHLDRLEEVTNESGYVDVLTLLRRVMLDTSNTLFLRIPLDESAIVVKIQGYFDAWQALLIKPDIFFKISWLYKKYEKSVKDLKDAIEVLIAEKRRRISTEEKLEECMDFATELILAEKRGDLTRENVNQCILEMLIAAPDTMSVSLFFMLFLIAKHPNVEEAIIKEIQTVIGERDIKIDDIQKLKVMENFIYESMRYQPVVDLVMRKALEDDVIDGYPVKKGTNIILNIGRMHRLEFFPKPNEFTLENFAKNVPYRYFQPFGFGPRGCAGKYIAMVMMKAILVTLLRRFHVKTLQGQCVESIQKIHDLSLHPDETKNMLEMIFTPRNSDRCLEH

With `CC(C)(c1cc(Br)c(OCCO)c(Br)c1)c1cc(Br)c(OCCO)c(Br)c1`, the AC50 in the experiment with CD69, CD69 (gene 969) is 2.31 µM (active); in experiment [2], 1.44 µM (active); in experiment [6], 0.479 µM (active). Further, the outcome in experiment [1], in experiment [3], in experiment [4], in [5] and in [7] was inactive.
As for `O=c1c2ccccc2oc2ccccc12`, the outcome with CD69, CD69 (gene 969) was “inactive”; in [1] it was “inactive”; in experiment [2] it was “inactive”; in experiment [3], “inactive”; in experiment [4], “inactive”; in experiment [5] it was “inactive”. Also, the outcome in experiment [6] and in [7] was inactive.
Consider `CCO[Si](CCCN=C=O)(OCC)OCC`, for which the outcome in the experiment with CD69, CD69 (gene 969) is “inactive”; in experiment [1], “inactive”; in experiment [2], “inactive”; in experiment [3] it was “inactive”; in [4], “inactive”; in experiment [5] it was “inactive”. For the same molecule, the result in experiment [6] and in experiment [7] was inactive.
Turning to `CCCCC(CC)COC(=O)c1ccccc1O` (stereo not drawn), the outcome in the experiment with CD69, CD69 (gene 969) was “inactive”; in experiment [1], “inactive”; in experiment [2] it was “inactive”; in experiment [3], “inactive”; in experiment [5] it was “inactive”; in experiment [7], “inactive”. The figures for the AC50 in experiment [4] and in experiment [6] were 18.4 µM (active) and 17.8 µM (active), respectively.
`O=C(Cl)c1cc(C(=O)Cl)cc(C(=O)Cl)c1`: the AC50 with CD69, CD69 (gene 969) was 31.9 µM (active); in [1], 29.1 µM (active); in [2], 36.6 µM (active); in [3], 34.2 µM (active); in [4], 12.6 µM (active); in [5], 20 µM (active). The results for the AC50 in experiment [6] and in experiment [7] were 12.7 µM (active) and 30.7 µM (active), respectively.
For the molecule `C=CCOc1c(Br)cc(Br)cc1Br`, the outcome in the experiment with CD69, CD69 (gene 969) is “inactive”; in [1], “inactive”; in experiment [2], “inactive”; in [3], “inactive”; in experiment [4], “inactive”; in experiment [5], “inactive”. Further, the outcome in experiment [6] and in [7] was inactive.
Regarding `CC(C)C(=O)C(C)C`, the outcome in the experiment with CD69, CD69 (gene 969) was “inactive”; in experiment [1] it was “inactive”; in [2] it was “inactive”; in experiment [3], “inactive”; in experiment [4] it was “inactive”; in experiment [5], “inactive”. Further, the outcome in experiment [6] and in experiment [7] was inactive.
As for `C=CCOCC(O)CCl` (stereo not drawn), the outcome was “inactive” with CD69, CD69 (gene 969); “inactive” in experiment [1]; “inactive” in experiment [2]; “inactive” in experiment [3]; “inactive” in experiment [4]; “inactive” in [5]. The outcome in experiment [6] and in experiment [7] was inactive.
Consider `O=C(Nc1ccccc1SSc1ccccc1NC(=O)c1ccccc1)c1ccccc1`, for which the AC50 with CD69, CD69 (gene 969) is 2.01 µM (active); in experiment [4] it was 2.78 µM (active); in experiment [5] it was 6.04 µM (active); in experiment [6] it was 3.19 µM (active). In addition, the outcome in experiment [1], in experiment [2], in experiment [3] and in experiment [7] was inactive.
On to `CC(CC=O)CCCC(C)(C)O` (stereo not drawn), for which the molecule was called inactive in [8].
